In experiment [1] the target is Rap guanine nucleotide exchange factor 3 (Homo sapiens) (UniProt O95398). Briefly: Confirmatory qHTS for antagonist of cAMP-regulated guanine nucleotide exchange factor 3 (EPAC1) (AID 1645880).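 For activity, negative = inhibition: plate controls were DMSO only for no effect and full effect of the ATA control for full effect.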 Note: nearly all actives have a fitted effect of over 55% in size. Note: potency is the fitted concentration of half-maximal effect. The settings on record: EPAC1 Rap1B-BODIPY-GDP exchange, fluorescence; activity, negative = inhibition: at 115 µM (top of the series). In a few lines:
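Released BODIPY-GDP fluoresces less than Rap1-bound BODIPY-GDP; the signal is followed at 480/540 nm at 5-min intervals over 30 min, after 5 min at room temperature. Reactions contain 100 nM EPAC1, 250 nM RAP1B-BODIPY-GDP and 50 uM GDP; results are normalized to ATA and DMSO.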
In general terms: In qHTS, concentration-response curves come from the screen itself.

Experiment [2] shares this target. Briefly: Confirmatory qHTS for agonist of cAMP-regulated guanine nucleotide exchange factor 3 (EPAC1) (AID 1645881).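 Note: EPAC1 catalysed release of BODIPY-GDP from Rap1B seen as fluorescence loss; 100% = effect of cAMP agonist control; nearly all actives have a fitted effect of over 75% in size.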 The settings on record: EPAC1 Rap1B BODIPY-GDP exchange fluorescence; series mostly up to 154 µM.
Experiment [3] addresses Rap guanine nucleotide exchange factor 4 (Homo sapiens) (UniProt Q8WZA2). Description: Confirmatory qHTS for agonist of cAMP-regulated guanine nucleotide exchange factor 4 (EPAC2) (AID 1645884).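 Note: nucleotide exchange releases bodipy-GDP from Rap1 and this lowers its fluorescence; % is set by controls: 0 for no effect and ±100 for the full control effect; nearly all actives have a fitted effect of over 65% in size.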 The settings on record: EPAC2 GEF activity, Rap1B-BODIPY-GDP fluorescence; series mostly up to 154 µM.
Experiment [4] has as its target Rap guanine nucleotide exchange factor 3 (Homo sapiens) (UniProt O95398). Description: Counterscreen qHTS for agonist of cAMP-regulated guanine nucleotide exchange factor 3 (EPAC1) (AID 1645889). Note: % of control where 0% means no effect; nearly all actives have a fitted effect of over 40% in size. The settings on record: EPAC1 Rap1B-BODIPY-GDP exchange, fluorescence; series mostly up to 154 µM. Summed up: (§1)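 Measured: fluorescence of BODIPY-GDP bound to Rap1B, which falls as exchange proceeds. Conditions include 50 uM competing GDP, 5 and 30 min reads, and a later cAMP challenge for antagonist detection.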
On the technique in general: A counterscreen serves to expose hits that act by an unwanted route or on another target.

For experiment [5], the target named is Cytochrome P450 3A4 (Homo sapiens) (UniProt P08684). Briefly: qHTS Assay for Inhibitors and Substrates of Cytochrome P450 3A4 (AID 884). Note: potency is the fitted concentration of half-maximal effect; nearly all actives have a fitted effect of over 50% in size. The settings on record: recombinant CYP3A4, Luciferin-PPXE luminescence; series mostly up to 57.1 µM. In a few lines: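 Luminescent readout of luciferin produced by CYP3A4 (20 nM) dealkylation of Luciferin-PPXE, 25 uM (its KM). NADPH-driven reaction ran 60 min at RT after 10 min compound preincubation; data scaled to 57 uM ketoconazole as 100% inhibition.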

The target is the same in experiment [6]. Briefly: qHTS Assay for Activators of Cytochrome P450 3A4 (AID 885). Note: nearly all actives have a fitted effect of over 65% in size. The settings on record: recombinant CYP3A4, Luciferin-PPXE luminescence, 60 min; series mostly up to 57.1 µM. Summed up:
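Using 20nM recombinant human CYP3A4 in potassium phosphate (200mM), substrate Luciferin-PPXE at 25uM, luminescent luciferin detection followed a 60-min RT NADPH reaction; data scaled to 57 uM ketoconazole.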

The target in experiment [7] is Rap guanine nucleotide exchange factor 3 (Homo sapiens) (UniProt O95398). Description: Counterscreen qHTS for antagonist of cAMP-regulated guanine nucleotide exchange factor 3 (EPAC1) (AID 1645888). Note: % of control where 0% means no effect. The settings on record: Rap1B-BODIPY-GDP nucleotide exchange, fluorescence; series mostly up to 154 µM. In a few lines: as §1
The target of experiment [8] is Tumor susceptibility gene 101 protein (Homo sapiens) (UniProt Q99816). Description: qHTS Assay for Iinhibitors of HIV-1 Budding by Blocking the Interaction of PTAP/TSG101: Hit Validation (AID 651600). Note: potency is the fitted concentration of half-maximal effect; nearly all actives have a fitted effect of over 70% in size. The settings on record: PTAP peptide/TSG101 UEV interaction, biochemical assay; series mostly up to 57.5 µM. Summed up: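 Fluorescence polarization binding assay: Tsg101 binding domain (10 uM) mixed with compounds and FITC-labeled PTAP peptide (50 nM) in HEPES pH 7.5, 0.15 M NaCl, 0.01% Tween 20, EDTA, TCEP; 20 min at r.t.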

Experiment [9] in a line: qHTS for Inhibitors of the vitamin D receptor (VDR): Hit Validation using a Texas Red Assay (AID 602201). Note: potency is the fitted concentration of half-maximal effect. The settings on record: VDR coregulator binding, Texas Red fluorescence polarization, agonist-bound VDR ligand-binding domain; series mostly up to 57.1 µM. Summed up: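 Fluorescence polarization (Ex 595/Em 615 nm) of Texas Red (7 nM) with 1.5 uM VDR-LBD and LG19078 (final concentrations). Compounds were incubated for 2 hours at room temperature.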

The target in experiment [10] is Rap guanine nucleotide exchange factor 4 (Homo sapiens) (UniProt Q8WZA2). Briefly: Confirmatory qHTS for antagonist of cAMP-regulated guanine nucleotide exchange factor 4 (EPAC2) (AID 1645885). Note: nearly all actives have a fitted effect of over 25% in size. Note: potency is the fitted concentration of half-maximal effect. The settings on record: EPAC2 Rap1B-BODIPY-GDP exchange fluorescence, biochemical; series mostly up to 12.7 µM.
In experiment [11] the target is DNA dC->dU-editing enzyme APOBEC-3G (Homo sapiens) (UniProt Q9HC16). Description: qHTS for inhibitors of Vif-A3G interactions: Validation (AID 588379). Note: 0% is about no effect. The settings on record: Vif-A3G protein interaction assay; series mostly up to 46.1 µM. Summed up: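 Yellow fluorescence (Ex 488, Em 500-530) of Vif-coexpressing HeLa A3G-eYFP cells, scanned by Acumen cytometer, reports blocked A3G degradation. Cells plated at 700/well overnight at 37 deg C before compound addition, then a further overnight compound incubation at 37 deg C.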

A number with no mark means an inactive call. Records with an inconclusive call do not appear. Calls of active or inactive are those of the source. Calls come from the whole dose curve; as a rule, active = well fitted curve in the direction sought with a large enough effect; inconclusive = small, poorly fitted or top-dose-only effect, or another doubt; inactive = no such curve, though single readings can be large; an effect the other way counts as inactive or inconclusive.

Chain of Cytochrome P450 3A4 (Homo sapiens) (P08684 whole entry, looked up): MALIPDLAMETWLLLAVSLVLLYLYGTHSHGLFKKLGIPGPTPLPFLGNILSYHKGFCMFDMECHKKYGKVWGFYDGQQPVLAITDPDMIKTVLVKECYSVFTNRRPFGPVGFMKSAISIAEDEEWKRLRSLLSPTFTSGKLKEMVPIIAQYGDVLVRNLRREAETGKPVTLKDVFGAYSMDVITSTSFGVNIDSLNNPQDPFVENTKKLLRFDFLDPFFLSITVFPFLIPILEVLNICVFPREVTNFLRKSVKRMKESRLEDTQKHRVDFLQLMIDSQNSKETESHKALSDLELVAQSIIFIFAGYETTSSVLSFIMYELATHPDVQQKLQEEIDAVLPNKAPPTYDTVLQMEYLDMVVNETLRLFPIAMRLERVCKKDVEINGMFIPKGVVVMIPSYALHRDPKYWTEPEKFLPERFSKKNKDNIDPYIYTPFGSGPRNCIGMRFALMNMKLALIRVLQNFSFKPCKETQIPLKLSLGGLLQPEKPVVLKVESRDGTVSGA
Chain of Rap guanine nucleotide exchange factor 4 (Homo sapiens) (Q8WZA2 whole entry, looked up): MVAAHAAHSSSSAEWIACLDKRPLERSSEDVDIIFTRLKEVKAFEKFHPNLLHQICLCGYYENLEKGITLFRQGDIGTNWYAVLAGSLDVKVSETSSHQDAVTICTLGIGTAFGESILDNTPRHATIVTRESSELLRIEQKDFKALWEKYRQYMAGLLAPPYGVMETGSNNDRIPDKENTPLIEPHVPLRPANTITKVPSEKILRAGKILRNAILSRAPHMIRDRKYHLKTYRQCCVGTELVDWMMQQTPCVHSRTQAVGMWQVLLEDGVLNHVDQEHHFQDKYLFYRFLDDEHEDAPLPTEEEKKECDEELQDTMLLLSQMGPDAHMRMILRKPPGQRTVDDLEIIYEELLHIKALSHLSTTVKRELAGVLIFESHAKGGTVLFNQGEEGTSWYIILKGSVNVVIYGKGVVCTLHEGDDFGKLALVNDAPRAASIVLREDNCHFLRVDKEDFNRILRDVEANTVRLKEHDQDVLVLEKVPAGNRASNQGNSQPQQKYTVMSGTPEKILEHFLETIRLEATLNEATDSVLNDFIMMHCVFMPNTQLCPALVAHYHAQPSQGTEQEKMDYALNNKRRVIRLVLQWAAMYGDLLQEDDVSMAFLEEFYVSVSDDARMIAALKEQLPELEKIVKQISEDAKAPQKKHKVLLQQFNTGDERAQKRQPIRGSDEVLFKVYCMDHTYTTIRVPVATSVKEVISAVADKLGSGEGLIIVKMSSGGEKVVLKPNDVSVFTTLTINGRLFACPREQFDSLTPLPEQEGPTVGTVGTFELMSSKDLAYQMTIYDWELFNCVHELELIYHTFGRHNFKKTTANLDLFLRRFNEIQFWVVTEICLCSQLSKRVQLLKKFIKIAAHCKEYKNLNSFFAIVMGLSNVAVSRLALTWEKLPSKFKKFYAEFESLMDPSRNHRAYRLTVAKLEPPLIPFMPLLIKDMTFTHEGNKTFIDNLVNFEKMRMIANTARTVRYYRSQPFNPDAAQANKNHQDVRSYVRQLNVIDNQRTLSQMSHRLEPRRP
Chain of Rap guanine nucleotide exchange factor 3 (Homo sapiens) (O95398 whole entry, looked up): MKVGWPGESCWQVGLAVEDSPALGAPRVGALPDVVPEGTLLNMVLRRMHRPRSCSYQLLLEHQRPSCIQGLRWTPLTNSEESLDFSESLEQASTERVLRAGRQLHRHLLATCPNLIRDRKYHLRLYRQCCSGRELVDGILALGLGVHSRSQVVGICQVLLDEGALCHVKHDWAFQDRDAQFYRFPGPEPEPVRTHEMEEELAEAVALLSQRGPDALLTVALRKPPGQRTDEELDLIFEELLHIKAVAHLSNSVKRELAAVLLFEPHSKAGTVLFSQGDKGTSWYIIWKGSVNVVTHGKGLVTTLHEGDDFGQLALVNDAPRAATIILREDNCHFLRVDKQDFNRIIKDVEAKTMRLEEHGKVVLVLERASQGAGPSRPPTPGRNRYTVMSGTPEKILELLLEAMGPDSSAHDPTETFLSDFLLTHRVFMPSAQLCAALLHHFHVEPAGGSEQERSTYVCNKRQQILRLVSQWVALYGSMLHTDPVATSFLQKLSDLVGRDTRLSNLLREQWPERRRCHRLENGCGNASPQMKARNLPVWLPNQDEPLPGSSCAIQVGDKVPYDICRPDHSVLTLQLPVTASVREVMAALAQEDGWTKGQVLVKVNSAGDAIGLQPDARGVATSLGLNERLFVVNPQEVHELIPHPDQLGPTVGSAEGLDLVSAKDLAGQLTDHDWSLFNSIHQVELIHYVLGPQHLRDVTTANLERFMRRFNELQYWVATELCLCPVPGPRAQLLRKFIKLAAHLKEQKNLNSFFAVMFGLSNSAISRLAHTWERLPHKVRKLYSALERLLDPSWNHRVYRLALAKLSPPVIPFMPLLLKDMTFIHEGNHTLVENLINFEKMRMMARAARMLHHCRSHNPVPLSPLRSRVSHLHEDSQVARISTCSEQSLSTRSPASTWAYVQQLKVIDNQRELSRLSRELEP
Chain of DNA dC->dU-editing enzyme APOBEC-3G (Homo sapiens) (Q9HC16 whole entry, looked up): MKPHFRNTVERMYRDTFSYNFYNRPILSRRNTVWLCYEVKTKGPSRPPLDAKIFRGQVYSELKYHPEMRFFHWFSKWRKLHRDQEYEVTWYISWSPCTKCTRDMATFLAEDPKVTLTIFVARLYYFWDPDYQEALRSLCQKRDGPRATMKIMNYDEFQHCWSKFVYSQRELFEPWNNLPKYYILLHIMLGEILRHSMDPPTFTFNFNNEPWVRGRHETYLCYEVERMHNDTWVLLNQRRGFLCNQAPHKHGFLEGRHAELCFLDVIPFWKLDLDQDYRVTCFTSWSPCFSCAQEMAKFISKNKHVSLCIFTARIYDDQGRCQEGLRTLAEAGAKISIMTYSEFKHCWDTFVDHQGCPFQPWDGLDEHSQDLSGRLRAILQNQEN
Chain of Tumor susceptibility gene 101 protein (Homo sapiens) (Q99816 whole entry, looked up, the tested form may be a part): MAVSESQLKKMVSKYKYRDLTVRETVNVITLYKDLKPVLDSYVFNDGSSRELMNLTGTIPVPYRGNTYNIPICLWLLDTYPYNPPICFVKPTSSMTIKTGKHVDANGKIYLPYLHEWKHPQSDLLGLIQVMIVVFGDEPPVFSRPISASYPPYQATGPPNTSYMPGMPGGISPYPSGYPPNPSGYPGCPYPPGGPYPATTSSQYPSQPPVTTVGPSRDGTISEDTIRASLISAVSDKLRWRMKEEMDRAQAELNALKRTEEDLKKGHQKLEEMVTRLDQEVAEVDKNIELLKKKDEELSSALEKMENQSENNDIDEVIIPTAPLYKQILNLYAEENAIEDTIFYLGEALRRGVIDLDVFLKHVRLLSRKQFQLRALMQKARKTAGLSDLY

In the case of `CC(=O)NC(c1ccc(Cl)cc1)c1ccc2cccnc2c1O` (centres undefined), the Potency result in [1] and in [2] was “inactive” throughout. Further, the activation in [3] is -1.77% [at 17.1 µM, percent relative to cAMP agonist control]; in experiment [4], 6.93% [at 30.8 µM].

In the case of `CC(C)Cn1c(N)c(C(=O)COC(=O)c2cc(-c3ccco3)nc3ccccc23)c(=O)n(C)c1=O`, the Potency in [5] was 15.8 µM (active); in experiment [1], 30.1 µM (active). Moreover, in experiment [6], the outcome was inactive. For the same compound, the Potency entry in experiment [2], in experiment [3], in [7] and in experiment [4] was “inactive” throughout.

As for `COc1ccc(C2CC2/C(=N/O)c2ccccn2)cc1` (centres undefined), the Potency result in [1], in experiment [2], in experiment [3] and in experiment [4] was “inactive” in each case.

Consider `Oc1ccc2ccccc2c1-c1sc(Nc2ccccc2)n[n+]1-c1ccc(F)cc1`, for which the Potency is 10.3 µM (active) in experiment [8] and 19 µM (active) in [1]. The Potency entry in experiment [2], in [3] and in experiment [4] was “inactive” each time.

With `COc1cc(Br)cc(C(=O)N2CCc3ccccc32)c1OC`, the Potency result in experiment [1], in experiment [2], in [3] and in [4] was “inactive” each time.

On to `NS(=O)(=O)c1cccc(Nc2nc3ccccc3nc2NS(=O)(=O)c2ccc(Cl)cc2)c1`, for which, in experiment [1], the Potency is 75.7 µM (active). The Potency entry in experiment [2], in experiment [3] and in [4] was “inactive” each time.

`O=c1cc2oc3cc(O)c(O)cc3c(-c3ccccc3[N+](=O)[O-])c-2cc1O`: in experiment [1], the Potency was 10.7 µM (active). Further, the Potency result in [2], in experiment [3] and in experiment [4] was “inactive” throughout.

`Cc1oc2c(c1C(=O)c1ccccc1)C(=O)C(=O)c1ccccc1-2`: the Potency in experiment [9] is 3.98 µM (active); in experiment [1], 42.6 µM (active). Also, the Potency result in experiment [2], in [3] and in [7] was “inactive” each time.

Take `O=C(Nc1ccccc1OCc1ccccc1)c1ccccc1Br`: the Potency result in experiment [1], in [2] and in [7] was “inactive” in each case. In addition, the Potency in experiment [10] is 1.51 µM (active).

Consider `Cc1ccc(CNc2cc(C)nc3nc(-c4ccc(C)cc4)nn23)cc1`, for which the Potency result in [1], in [2], in experiment [10] and in experiment [7] was “inactive” throughout.

For `COc1ccc(C2OCC3(COC(C)=O)C(C)C=C(C)C2C3C)cc1` (centres undefined), the result in experiment [6] and in [11] was inactive. Besides, the Potency result in experiment [1], in experiment [2] and in experiment [3] was “inactive” each time.

As for `COc1ccc(CCNC(=O)CCCn2c(SCC(N)=O)nc3cc4c(cc3c2=O)OCO4)cc1OC`, the Potency entry in [1], in experiment [2] and in experiment [7] was “inactive” in each case. Also, in experiment [10], the outcome was “inactive [at 12.7 µM]”.

With `CN(C)c1ccc(/C=C/c2sc3ccccc3[n+]2CCCCBr)cc1`, the Potency result in [1], in experiment [2] and in experiment [10] was “inactive” each time.

For the compound `CN(C)c1ccc(/C=C/c2c3c(nc4ccccc24)CCCC3)cc1`, the Potency result in experiment [1], in [2] and in experiment [10] was “inactive” in each case.

In the case of `Cc1cc(C)cc(NC(=O)c2sc3nc(-c4cc5ccccc5oc4=O)[nH]c(=O)c3c2C)c1`, the Potency result in experiment [1], in experiment [2], in [10] and in experiment [7] was “inactive” each time.
